# Source: PubChem BioAssay (NCATS)
# Values joined by “and” are separate entries in the source; they are usually repeats but may differ in a detail not shown here. Identical values can stand only once. Results filed as inconclusive are left out. A call without a number means that no potency is given here. Unmarked numbers belong to inactive results. Active and inactive are the calls of the source. The call rests on the fitted dose curve; in most records, active means well fitted curve in the direction sought with a large enough effect; inconclusive means small, poorly fitted or top-dose-only effect, or another doubt; inactive means no such curve, though single readings can be large; an effect the other way counts as inactive or inconclusive.
# Columns and labels:
# [1] = biological target: Cytochrome P450 3A7 (Homo sapiens) (UniProt P24462); assay: Cytochrome P450 family 3 subfamily A member 7 (CYP3A7) small molecule antagonists: luciferase biochemical qHTS assay (AID 1963596); further: nearly all actives have a fitted effect of over 40% in size
# Method in brief: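 In this luminescent screen, enzyme and proluciferin substrate meet test compound for 10 min before NADPH regeneration solution drives a 1 h room-temperature reaction; detection reagent halts turnover and luminescence is read 20 min later.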
# [2] = Cellular viability qHTS for adrenocortical cancer (ACC) cell line SW-13 (AID 1963989); conditions: SW-13 ACC cells viability, CellTiter-Glo, 48 h; activity (max response): stronger effect = lower value; further: nearly all actives have a fitted effect of over 65% in size; further: potency means the concentration at half of the fitted maximal effect;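 on activity (max response): cells grown in serum-free medium with ITS supplement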
# Method in brief: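 48 h treatment, SW-13 in ITS/DMEM serum-free; doses up to 46 uM; readout CellTiter-Glo luminescence; curve fit four-parameter logistic.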
# [3] = Cellular viability qHTS for adrenocortical cancer (ACC) cell line NCI-H295R (AID 1963990); further: nearly all actives have a fitted effect of over 60% in size; further: potency means the concentration at half of the fitted maximal effect
# Method in brief: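 Compound titrations (up to 46 uM final) are applied to NCI-H295R cultures for 48 h at 37C. Viable cell number is estimated by CellTiter-Glo signal, normalised to DMSO and doxorubicin controls.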
# [4] = Viability qHTS for spleen associated tyrosine kinase inhibitor (SYKi) naive MV4-11 cells (AID 1963823); further: nearly all actives have a fitted effect of over 40% in size; further: potency means the concentration at half of the fitted maximal effect
# Method in brief: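 Cells: MV4-11, SYK inhibitor naive, 500 per well. Treatment: library compounds, 72 hr, 37 C, 5% CO2. Read-out: CellTiter-Glo luminescence after 10 min RT.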
# Chain of Cytochrome P450 3A7 (Homo sapiens) (P24462 whole entry, looked up): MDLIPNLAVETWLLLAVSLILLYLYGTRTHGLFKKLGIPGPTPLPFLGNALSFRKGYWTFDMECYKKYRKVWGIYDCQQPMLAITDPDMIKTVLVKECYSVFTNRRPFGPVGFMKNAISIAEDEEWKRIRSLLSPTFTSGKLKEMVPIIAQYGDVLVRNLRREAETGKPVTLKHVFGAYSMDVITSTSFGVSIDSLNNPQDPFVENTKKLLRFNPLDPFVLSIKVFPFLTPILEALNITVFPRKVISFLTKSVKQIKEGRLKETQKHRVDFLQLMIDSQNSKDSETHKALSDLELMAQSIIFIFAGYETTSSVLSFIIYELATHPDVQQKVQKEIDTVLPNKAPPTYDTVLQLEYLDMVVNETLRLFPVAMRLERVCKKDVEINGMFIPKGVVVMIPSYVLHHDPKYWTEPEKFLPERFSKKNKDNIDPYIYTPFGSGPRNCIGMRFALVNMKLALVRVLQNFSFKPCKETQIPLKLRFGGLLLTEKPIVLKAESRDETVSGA
smiles,measurement,setting,value
Cc1ccc(C(C)C)c(O)c1,Potency,[1],inactive
same,activity (max response),[2],10.4%
same,Potency,[3],inactive
CCOC(CN1CCN(CC(C)C(=O)c2ccccc2)CC1)c1ccccc1 (stereo unspecified),Potency,[1],inactive
same,activity (max response),[2],-8.86%
same,Potency,[3],inactive
CC(C)NCC(O)c1ccc2ccccc2c1 (stereo unspecified),Potency,[1],inactive
same,activity (max response),[2],8.99%
same,Potency,[3],inactive
Cc1nc([N+](=O)[O-])cn1-c1ccc([N+](=O)[O-])cc1,Potency,[1],inactive
same,activity (max response),[2],-2.45%
same,Potency,[3],inactive
NC1CCN(c2cccc(Cl)n2)CC1,Potency,[1],inactive
same,activity (max response),[2],2.41%
same,Potency,[3],inactive
Cc1nc(N)nc(N)c1-c1ccc(Cl)c(Cl)c1,Potency,[1],inactive
same,Potency,[2],0.231 µM (active)
same,Potency,[3],0.13 µM (active)
COc1cc2nc(Cl)nc(N)c2cc1OC,Potency,[1],inactive
same,activity (max response),[2],1.23%
same,Potency,[3],inactive
O=C(O)c1[nH]n(-c2ccc(S(=O)(=O)O)cc2)c(=O)c1N=Nc1ccc(S(=O)(=O)O)cc1,Potency,[1],inactive
same,activity (max response),[2],6.82%
same,Potency,[3],inactive
CCCCCCCCCCCCCCCC(=O)OC(C)C,Potency,[1],inactive
same,activity (max response),[2],6.75%
same,Potency,[3],inactive
C[N+]12CCC(CC1)C(OC(=O)C(O)(c1ccccc1)c1ccccc1)C2 (stereo unspecified),Potency,[1],inactive
same,activity (max response),[2],-2.73%
same,Potency,[3],inactive
CC(C)C(=O)Nc1cccc(C(F)(F)F)c1,Potency,[1],inactive
same,activity (max response),[2],14.2%
same,Potency,[3],inactive
CC(=O)N[C@H]1[C@H]([C@H](O)[C@H](O)CO)OC(C(=O)O)=C[C@@H]1N=C(N)N,Potency,[1],inactive
same,activity (max response),[2],-7.79%
same,Potency,[3],inactive
O=C(O)[C@@H]1CSCN1,Potency,[1],inactive
same,activity (max response),[2],-7.21%
same,Potency,[3],inactive
O=C(Nc1ccccc1)c1ccc(Nc2nnc(-c3ccc(O)cc3)c3ccccc23)cc1,Potency,[4],16.4 µM (active)
C=CC1(C)CC2CCC3C(C)(C(=O)O)CCCC3(C)C2=CC1=O (stereo unspecified),Potency,[4],inactive
CC12CCC3c4ccc(O)cc4CCC3C1CCC2OC1OC(C(=O)O)C(O)C(O)C1O (stereo unspecified),Potency,[4],inactive
C[C@@H]1O[C@@H](O[C@H]2[C@H](O[C@H]3[C@H](O[C@H]4CC[C@@]5(C)C(CC[C@]6(C)C5CC=C5[C@@H]7CC(C)(C)CC[C@]7(C(=O)O[C@@H]7O[C@H](CO)[C@@H](O[C@@H]8O[C@@H](C)[C@H](O)[C@@H](O)[C@H]8O)[C@H](O)[C@H]7O)CC[C@]56C)C4(C)C)OC[C@H](O)[C@@H]3O)O[C@H](CO)[C@@H](O)[C@@H]2O)[C@H](O)[C@H](O)[C@H]1O (stereo partly specified),viability (% of control),[4],3.73% [at 9.25 µM]
CCC(C)C1NC(=O)C(Cc2ccccc2)NC(=O)C(CCCCCC(=O)C(O)CO)NC(=O)C2CCCCN2C1=O (stereo unspecified),Potency,[4],2.43 µM (active)
CC1(C)CC[C@]2(C(=O)O)[C@H](O)C[C@]3(C)C(=CCC4[C@@]5(C)CC[C@H](O[C@@H]6OC[C@@H](O)[C@H](O)[C@H]6O)[C@@](C)(C(=O)O)C5CC[C@]43C)[C@@H]2C1 (stereo partly specified),Potency,[4],inactive
COc1ccc(S(=O)(=O)Nc2nc(-c3cccc([N+](=O)[O-])c3)cs2)cc1OC,Potency,[4],inactive
C=CC(C)(CC/C=C(\C)C(=O)OC[C@H]1O[C@@H](OC(C)(C=C)CC/C=C(\C)C(=O)O[C@H]2[C@H](O)[C@@H](O)[C@H](OC(C)(C=C)CC/C=C(\C)C(=O)O)O[C@@H]2CO)[C@H](O)[C@@H](O)[C@@H]1O)O[C@@H]1O[C@H](CO)[C@@H](O)[C@H](O)[C@H]1O (stereo partly specified),viability (% of control),[4],81.1% [at 9.25 µM]
COc1ccc(CCC(=O)c2c(O)cc(O)cc2O[C@@H]2O[C@H](CO)[C@@H](O)[C@H](O)[C@H]2O)cc1,Potency,[4],7.96 µM (active)
CC12CCC(OC3OC(CO)C(O)C(OC4OC(CO)C(O)C(O)C4O)C3O)CC1=CCC1C2CCC2(C)/C(=C3/COC(=O)C3)CCC12O (stereo unspecified),Potency,[4],inactive
CC(O)C1CCC2C3CCC4CC(OC5OC(C(=O)O)C(O)C(O)C5O)CCC4(C)C3CCC12C (stereo unspecified),Potency,[4],inactive
CC(=O)OC1C(CO)OC(O[C@H]2[C@H](OC(=O)[C@]34CCC(C)(C)C[C@H]3C3=CCC5[C@@]6(C)CC[C@H](O[C@@H]7O[C@H](C(=O)O)[C@@H](O)[C@H](O[C@@H]8OC[C@@H](O)[C@H](O)[C@H]8O)[C@H]7O[C@@H]7O[C@H](CO)[C@H](O)[C@H](O)[C@H]7O)[C@@](C)(C=O)C6CC[C@@]5(C)[C@]3(C)C[C@H]4O)O[C@H](C)[C@H](OC3OC(C)C(OC4OCC(O)C(O)C4O)C(O)C3O)[C@@H]2O)C(O)C1O (stereo partly specified),viability (% of control),[4],87.3% [at 9.25 µM]
CC(NC(=O)[C@H](Cc1ccccc1)NC(=O)OCc1ccccc1)C(=O)CF (stereo partly specified),Potency,[4],inactive
CCC[C@@H]1C[C@@H](C(=O)N[C@H](C(C)Cl)[C@H]2O[C@H](SC)[C@H](O)[C@@H](O)[C@H]2O)N(C)C1 (stereo partly specified),Potency,[4],inactive
CCCCC1CCC(c2nc(-c3ccncc3)no2)CC1 (stereo unspecified),Potency,[4],inactive
NC(=O)NCCCC(NC(=O)Cc1ccccc1)C(=O)O (stereo unspecified),Potency,[4],inactive
CC(C)=CCc1ccc(Oc2c(O)cc(C)cc2CO)c(C(=O)O)c1O,Potency,[4],inactive
CCS(=O)c1nc(-c2cccc(OCc3ccccc3)c2)cc(C(F)(F)F)n1 (stereo unspecified),Potency,[4],2.91 µM (active)
CC1(C)CCCC2(C)C1C(OC(=O)/C=C/C=C/C=O)C=C1COC(=O)C12O (stereo unspecified),Potency,[4],5.02 µM (active)
Cc1cc(C)c(CNC(=O)c2cc(-c3ccc(N4CCN(C)CC4)nc3)cc3c2c(C)cn3C(C)C)c(=O)[nH]1,Potency,[4],13.2 µM (active) and 18.6 µM (active)
C[C@@H]1O[C@@H](O[C@H]2[C@@H]3C=CO[C@@H](O[C@@H]4O[C@H](CO)[C@@H](O)[C@H](O)[C@H]4O)[C@@H]3[C@@]3(CO)O[C@@H]23)[C@H](OC(=O)/C=C/c2ccccc2)[C@H](O)[C@H]1O,Potency,[4],inactive
Cc1cc(CO)c(O)c(C(=O)CC2CC(=O)NC(=O)C2)c1,Potency,[4],inactive
C=CC(C)(CC/C=C(\C)C(=O)OC)OC1OC(COC(=O)CC(C)(O)CC(=O)O)C(O)C(O)C1O (stereo unspecified),Potency,[4],inactive
O=C(O)c1cc2cccc([N+](=O)[O-])c2[nH]1,Potency,[4],inactive
CC(=O)/C=C/C1(O)C(C)(C)CC(O)CC1(C)O (stereo unspecified),Potency,[4],inactive
O=C(O)c1cc(O[C@@H]2O[C@H](CO[C@@H]3OC[C@@H](O)[C@H](O)[C@H]3O)[C@@H](O)[C@H](O)[C@H]2O)c2ccccc2c1O,Potency,[4],inactive
O=C(O)C(Cc1ccccc1)NC(=O)C1CCCN1 (stereo unspecified),Potency,[4],inactive
O=C(/C=C/c1ccc(O)cc1)OC1[C@H](O)CC(O)(C(=O)O)C[C@H]1O (stereo partly specified),Potency,[4],inactive
C[C@H]1C(=O)N2c3ccccc3[C@@]3(O)C[C@@H]4C(=O)N[C@](C)(c5nc6ccccc6c(=O)n54)N1[C@@H]23,Potency,[4],inactive
N#CC1C(=O)N=C(c2cc(Cl)ccc2O)C=C1c1cc(OCc2ccccc2)cc(OCc2ccccc2)c1 (stereo unspecified),Potency,[4],inactive
CC(=O)C1CCC(=O)N1Cc1ccccc1 (stereo unspecified),Potency,[4],inactive
NC1Nc2ccccc2C1(N)CC1NC(=O)C(Cc2ccccc2)NC(=O)C(Cc2ccccc2)NC1=O (stereo unspecified),Potency,[4],inactive
CC(C)(O)/C=C/C1=CC(=O)[C@@](C)(O)C[C@H]1O,Potency,[4],inactive
CC(=O)/C=C/C1(O)C(C)=CC(=O)CC1(C)C (stereo unspecified),Potency,[4],inactive
COc1cc(SC)ccc1C(=O)N1CCC(Cc2ccccc2)CC1,Potency,[4],23.1 µM (active)
COc1cc(CC(COC2OC(CO)C(O)C(O)C2O)c2cc(/C=C/CO)cc(OC)c2O)ccc1O (stereo unspecified),Potency,[4],inactive
CC(=O)O[C@H]1CC(C)(C)CC2[C@@]13[C@H](O)C[C@]1(C)[C@@]2(CCC2[C@@]4(C)CC[C@H](O[C@@H]5OC[C@H](O[C@@H]6O[C@H](CO)[C@@H](O)[C@H](O)[C@H]6O[C@@H]6OC[C@@H](O)[C@H](O)[C@H]6O)[C@H](O)[C@H]5O[C@@H]5O[C@H](CO)[C@@H](O)[C@H](O)[C@H]5O)C(C)(C)C4CC[C@]21C)O[C@@H]3O (stereo partly specified),Potency,[4],0.873 µM (active)
COc1ccc(/C=C/C(=O)O[C@@H]2[C@@H](OC(C)=O)[C@@H](OC(C)=O)[C@H](O[C@H]3[C@@H]4C=CO[C@@H](O[C@@H]5O[C@H](CO)[C@@H](O)[C@H](O)[C@H]5O)[C@@H]4[C@@]4(CO)O[C@@H]34)O[C@H]2C)cc1O,Potency,[4],inactive
CN1c2ccccc2C(=O)N2CCC3c4ccccc4NC3C21 (stereo unspecified),Potency,[4],2.55 µM (active)
CC(=O)OC1CC(C(C)(C)O)OC2CCC3(C)OC4=C(C(=O)C=C5C(C)C(OC(C)=O)C6(C)C(C)OC546)C(O)C3C12C (stereo unspecified),Potency,[4],inactive
Cc1nc2ccccc2c(-c2ccc3c4c(ccnc24)CCO3)c1[C@H](OC(C)(C)C)C(=O)O,Potency,[4],inactive
CC(=O)OC1C(O)/C(C)=C\C2C(OC(=O)c3ccccc3)C(C)CC2(OC(C)=O)C(OC(C)=O)C(C)/C=C/C(C)(C)C1OC(C)=O (stereo unspecified),Potency,[4],inactive
